High-throughput results deposited in PubChem BioAssay by Broad Institute.
A selection: hits, their analogues and other compounds. The true share with any hit is near 3.9%.
MITF act: MITF TRPM1 promoter activation in melanoma cells. SK-MEL-5 TRPM1-promoter luciferase, 24 h; % of positive control, neutral wells = 0. activation, % at 12.5 µM. hit rate 0.75% among 300,000. AID 588334;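 active = mean activation of at least 80% with every replicate also reaching 80%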
esBAF inh: blocks esBAF chromatin remodeling in mouse ES cells; hit rate 2% among 350,000; Bmi1-luciferase knock-in reporter, 24 h; 100% = twice the neutral-well signal; reporter increase, % at 12.5 µM; in the data active = activation above about 40%;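 note: a rise in the Bmi1 reporter signal indicates esBAF inhibition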
HSF1 activator: increases HSF-1 driven luciferase reporter signal; activation, % at 9 µM; hit rate 1.7% among 300,000; NIH3T3-HGL HSF-1 luciferase reporter, MG132, 8 h; 100% = twice DMSO control signal;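 active = mean replicate activation of at least 50% with a set share of replicates each reaching 50%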
Wnt bcat act: activators of Wnt/beta-catenin signaling; activation, % at 9.35 µM; Wnt/beta-catenin reporter cell assay, activator, plate reader; hit rate 1.2% among 300,000; AID 743398; in the data active = activation above about 30%, passing the limit was not always enough
HSF1 inh: HSF1 inhibition; activity change, negative = inhibition, % at 7.5 µM (by protocol); NIH3T3-HGL HSE-luciferase, MG132-induced, luminescence 8 h; active compounds read low; hit rate 0.77% among 300,000; AID 2098;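 active = more than half of replicate wells show activity change below -50%, luminescence cut by over half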;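 note: luciferase reports HSF-1 transcriptional activity via heat shock element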
Of the large screens only hits and unclear results are named; the others gave an inactive call.

Cc1ccccc1-c1ccc([C@@H]2[C@H]3CN(C(=O)Nc4cccc(F)c4)CCCCN3[C@H]2CO)cc1	none (no result: MITF act, HSF1 activator, Wnt bcat act, HSF1 inh)
COC(=O)CNC(=O)c1ccccc1	none
O=C(Nc1nccs1)c1ccc(NC(=O)c2ccco2)cc1	esBAF inh 50 (no result: Wnt bcat act)
COc1cccc(C(=O)Nc2ccc(C3CC3(Cl)Cl)cc2)c1 (configuration not stated)	HSF1 activator 103 (no result: esBAF inh)
CCCOC1CCCN(C(=O)CCc2nnc(CCCCc3ccccc3)o2)C1 (configuration not stated)	HSF1 activator 56 (no result: MITF act, esBAF inh)
CCCCCNc1nc(-c2ccccc2)cs1	HSF1 activator 55 (no result: MITF act, esBAF inh, Wnt bcat act)
C/C(=N\OCc1ccc(C#N)cc1)c1ccc(S(=O)(=O)N(C)C)cc1	MITF act 96, esBAF inh 51
COCCCn1c(C(=O)NC2CCCCC2C)cc2c(=O)n3cccc(C)c3nc21 (configuration not stated)	HSF1 activator 71
COC(=O)C[C@H]1C[C@@H]2c3cc(NC(=O)C4CCOCC4)ccc3O[C@@H]2[C@@H](CO)O1	none (no result: MITF act, HSF1 activator, Wnt bcat act, HSF1 inh)
CO[C@H]1CN(C)C(=O)c2ccc(NS(=O)(=O)c3ccc(Cl)cc3)cc2OC[C@@H](C)N(C)C[C@H]1C	none (no result: MITF act, HSF1 activator, Wnt bcat act, HSF1 inh)
COCC(=O)Nc1ccc2c(c1)C(=O)N(C)C[C@@H](OC)[C@H](C)CN(Cc1cncnc1)[C@H](C)CO2	none (no result: MITF act, HSF1 activator, Wnt bcat act, HSF1 inh)
Cc1cc(NCCCn2ccnc2)n2ncc(-c3ccc(Cl)cc3)c2n1	none (no result: Wnt bcat act)
C[C@@H]1CN([C@H](C)CO)C(=O)Cc2cc(NS(C)(=O)=O)ccc2O[C@H]1CN(C)Cc1ccncc1	none (no result: MITF act, HSF1 activator, Wnt bcat act, HSF1 inh)
CCc1ccc(NC(=O)CCCOc2cc(=O)n(C)c3ccccc23)cc1	none (no result: MITF act, HSF1 activator, HSF1 inh)
CCCC1CCc2c(sc(NC(=O)c3cccs3)c2C(N)=O)C1 (configuration not stated)	esBAF inh inconclusive, HSF1 activator 61 (no result: Wnt bcat act)
O=C(O)c1ccccc1-c1ccccc1C(=O)Nc1ccc(-c2nc3cc(Cl)ccc3o2)cc1	Wnt bcat act 35 (no result: esBAF inh)
CN(C)S(=O)(=O)c1cccc(-c2cn3cc(Cl)ccc3n2)c1	esBAF inh 45 (no result: HSF1 activator, Wnt bcat act, HSF1 inh)
CCN(CC)S(=O)(=O)c1ccc(NS(=O)(=O)c2ccc(F)cc2)cc1	none (no result: Wnt bcat act)
CCOC(=O)c1cnc(-n2nc(C)cc2C)nc1N(C)C	esBAF inh 44
CC(C)Nc1nnc(Sc2ccc(Cl)cc2[N+](=O)[O-])s1	HSF1 inh -50 (no result: esBAF inh)
CCOc1cccc(-c2c(C(=O)N/N=C/c3ccc(C)o3)nnn2-c2nonc2N)c1	HSF1 inh -68
O=[N+]([O-])c1ccccc1NCCOc1ccccc1	HSF1 activator inconclusive, Wnt bcat act 67 (no result: esBAF inh)
NC(=O)c1nsc(C(=O)N(c2ccc3c(c2)OCCO3)C(C(=O)NCC2CCCO2)c2ccc(F)cc2)c1N (configuration not stated)	HSF1 inh -54
Cc1cccc(NC(=S)N(C)C)c1C	none
CC(=O)Nc1ccc(/C=C/c2nc3ccccc3[nH]c2=O)cc1	none
COc1ccc(C2=NCCn3c2c2ccc(C(F)(F)F)cc2[n+]3[O-])cc1	none
Oc1[nH]c2ccccc2c1N=Nc1ccccc1F	esBAF inh 86
Cc1cc(-n2c(C)cc(C(=O)CSc3ccccn3)c2C)no1	MITF act 107, esBAF inh 76 (no result: HSF1 activator, HSF1 inh)
O=C(c1ccccc1)c1cnc(-c2ccccc2)s1	none (no result: esBAF inh)
O=C(N/N=C/c1sc(N2CCOCC2)nc1-c1ccccc1)c1ccccc1F	none (no result: MITF act, esBAF inh, Wnt bcat act)
COc1ccc(C(=O)N/N=C\c2ccoc2)cc1	none (no result: esBAF inh)
O=[N+]([O-])c1ccc(COc2ccc(CN3CCCC3)cc2)cc1	MITF act 100 (no result: HSF1 activator, HSF1 inh)
Cc1ccc(C(=O)CCNc2ccccc2)o1	esBAF inh 52 (no result: Wnt bcat act)
Clc1ccc(-c2cn3c(n2)-c2ccccc2C3)cc1Cl	HSF1 activator 53 (no result: esBAF inh, Wnt bcat act)
COc1ccccc1OCCSc1nc2ccccc2c(=O)[nH]1	esBAF inh 64, Wnt bcat act 44
CC(C)=CC(=O)Nc1ccc(Cl)cc1	MITF act 89, HSF1 activator 51, Wnt bcat act 45 (no result: esBAF inh)
Cc1ccc2oc(C(=O)N3CCC(C(N)=O)(N4CCCCC4)CC3)c(C)c2c1	HSF1 inh -76
FC(F)(F)c1ccccc1Cc1c(-c2cccc(Cl)c2)nc2ccc(Br)cn12	esBAF inh 41.8 (no result: MITF act, HSF1 activator, HSF1 inh)
CCn1cc(Br)c(C(=O)Nc2ccc(Cl)cc2Cl)n1	none (no result: MITF act, Wnt bcat act)
O=C(C[C@H]1CC[C@H](NC(=O)C2CCOCC2)[C@@H](CO)O1)NCc1ccccc1Cl	none (no result: MITF act, HSF1 activator, Wnt bcat act, HSF1 inh)
COC(=O)c1ccc(CNC(=O)C(NC(=O)c2ccco2)C(C)C)cc1 (configuration not stated)	HSF1 inh -58
C[C@@H]1CCCCO[C@H](CN(C)Cc2ccccc2)[C@@H](C)CN([C@@H](C)CO)C(=O)c2cc(NS(C)(=O)=O)ccc2O1	none (no result: MITF act, HSF1 activator, Wnt bcat act, HSF1 inh)
CS(=O)(=O)c1nc(-c2ccco2)cc(C(F)(F)F)n1	HSF1 inh -74 (no result: MITF act, esBAF inh, Wnt bcat act)
COc1ccc(-c2nc(CS(=O)(=O)CC(=O)Nc3ccc(Cl)cc3)c(C)o2)cc1	esBAF inh 66
Oc1ccc(/C=N/Nc2ncc(Cl)cc2Cl)cc1	MITF act 87.9, esBAF inh 44.3
O=C(/C=C/c1ccco1)Nc1ccc(N2CCCC2)cc1	HSF1 activator 64 (no result: esBAF inh, Wnt bcat act)
CC(=O)N1CCc2cc(S(=O)(=O)NC(Cc3ccccc3)C(=O)NC3CCCCCC3)ccc21 (configuration not stated)	HSF1 activator 54 (no result: Wnt bcat act)
COc1ccc(-c2ccc(-c3noc(C(C)C)n3)c(OC)n2)cc1	none (no result: Wnt bcat act)
Cc1csc(NC(=O)/C=C/c2ccc(C)o2)n1	none (no result: esBAF inh)
O=[N+]([O-])c1ccc2nc(SCc3ccccc3Cl)sc2c1	none (no result: Wnt bcat act)
COCCNC(=O)CCc1nnc(C2(c3ccc(Cl)cc3)CCC2)o1	HSF1 inh -56 (no result: esBAF inh)
CO[C@@H]1CN(C)C(=O)c2ccc(NC(=O)CN(C)C)cc2OC[C@@H](C)N(C(=O)c2ccncc2)C[C@H]1C	none (no result: MITF act, HSF1 activator, Wnt bcat act, HSF1 inh)
CN(C)C(=O)[C@@H]1[C@@H](CO)[C@@H]2Cn3c(ccc(-c4ccccc4F)c3=O)[C@H]1N2C(=O)c1ccncc1	none (no result: MITF act, HSF1 activator, Wnt bcat act, HSF1 inh)
O=C(C[C@@H]1C=C[C@H](NC(=O)c2cccnc2)[C@H](CO)O1)NCc1ccc(Cl)c(Cl)c1	none (no result: MITF act, HSF1 activator, Wnt bcat act, HSF1 inh)
CCOCCCNC(=O)c1ccc(/C=C2\Oc3ccccc3N(C)C2=O)cc1	esBAF inh 72
COc1ccc(C(=O)Nc2ccc(C(=O)c3ccccc3)cc2)cc1	none (no result: MITF act, esBAF inh)
C[C@@H](CO)NC(=O)c1ccc2c3n(nc2c1)-c1ccccc1CO3	none
O=S(=O)(c1ccc(-n2cnnn2)cc1)N1CCNCC1	HSF1 activator 83
O=C(c1cc2cc(Br)ccc2o1)N1CCCCC1	esBAF inh 49, HSF1 activator inconclusive
COc1ccc(NC(=O)CS(=O)(=O)Cc2nc(-c3ccc(C)cc3)oc2C)cc1	none (no result: esBAF inh)
O=c1[nH]c2ccccc2nc1/C=C/c1ccc(Cl)cc1	esBAF inh 45
CN1c2ccc(C3=CCCCC3)cc2[C@H]2[C@H](CCN2S(=O)(=O)c2ccccc2F)[C@@H]1CO	none (no result: MITF act, HSF1 activator, Wnt bcat act, HSF1 inh)
COc1ccc2nc(SCc3ccccc3C)nc(C)c2c1	HSF1 activator 55, Wnt bcat act inconclusive (no result: esBAF inh)
